aSyn UTR act = Activators working through SNCA 5'UTR binding (MLPCN) | alpha-synuclein 5'UTR reporter, activators screen | 300,000 tested, 7.1% active | AID 1814 | activity score, % (tested at 7.5 µM), hits read low; in the data active = activity score below about -60%
Large screens that a line does not name were inactive. Only a sample is shown.

O=C(N/N=C/c1ccc(Br)cc1)c1ccc(Br)o1	aSyn UTR act -207
Nc1ccc(-n2cc(-c3ccccc3)[nH]c2=S)cc1	aSyn UTR act -85.6
Cc1cc(C)n(CCC(=O)N/N=C/c2c(O)ccc3ccccc23)n1	none
N#C/C(=C\c1ccc(-c2nc3ccccc3s2)o1)C(N)=O	aSyn UTR act -71
Cc1cccc(/C=N/NC(=O)c2ccc(Br)cc2)c1	aSyn UTR act -90
N=c1oc2ccc(Cl)cc2cc1C(=O)Nc1ccc(F)cc1	aSyn UTR act -67.7
Clc1ncnc2c1oc1ccccc12	aSyn UTR act -61.9
COc1ccc(C2NC(=S)NC3=C2CCCC3=C2SCCS2)cc1 (stereo unspecified)	aSyn UTR act active
CC(=O)/C=C(\C)Nc1c(C)n(C)n(-c2ccccc2)c1=O	aSyn UTR act -82
Cc1ccc(-c2cc(-c3ccccc3O)nc(N/N=C/c3cccnc3)n2)cc1	aSyn UTR act -100
Cc1nn(-c2ccccc2)c(Cl)c1/C=N/NC(=O)c1ccc(NS(=O)(=O)c2cccs2)cc1	aSyn UTR act -109.5
CCN(CC)c1ccc2cc(C(N)=O)c(=N)oc2c1	aSyn UTR act -67.0
CCOC(=O)C1(Cc2ccccc2Cl)CCN(C(=O)c2cnccn2)CC1	aSyn UTR act -125
COc1cccc(NC(=O)CC(=O)c2ccc([N+](=O)[O-])cc2)c1	aSyn UTR act -115
COc1ccccc1Nc1ncnc2c1c(C)c(C)n2CCO	aSyn UTR act -103.0
Fc1ccccc1-n1cc(-c2ccccc2)[nH]c1=S	aSyn UTR act -100
O=C(Nc1cccc(NC(=O)c2ccc([N+](=O)[O-])o2)c1)c1ccco1	aSyn UTR act -66
CCC(=O)Nc1ccc2c(c1)C(=O)c1ccccc1C2=O	aSyn UTR act -245
OCCN(/C=N/c1nc(-c2ccc(Br)cc2)cs1)CCO	aSyn UTR act -93.2
C(=N\Nc1nncc2ccccc12)/c1ccccc1	aSyn UTR act -75
COCCn1c(C)cc(C2=NNC(=NC3CC3)SC2)c1C	none
O=C1CC(c2ccccc2Cl)=NN(c2ncnc3ccccc23)C1=O	aSyn UTR act -74
O=C(Nc1ccccc1)c1ccc(NCC2CCCO2)c([N+](=O)[O-])c1 (stereo unspecified)	aSyn UTR act -125
O=C(Oc1ccccc1C(=O)Nc1ccccc1)c1ccc(Br)c([N+](=O)[O-])c1	aSyn UTR act -120.6
Cc1ccn2cc(C(=O)Nc3ccccc3N3CCOCC3)nc2c1	aSyn UTR act -89.9
N/C(=N\OCc1ccc([N+](=O)[O-])cc1)c1ccncc1	aSyn UTR act -83
O=C(NNC(=S)Nc1ccccc1)Nc1ccccc1	aSyn UTR act -92.1
CC(C)(C)c1ccc(OCCCC(=O)N2CCOCC2)cc1	aSyn UTR act -104
CC(=O)c1sc(Nc2cccc(C)c2)nc1C	aSyn UTR act -164.9
N#C/C(=C/c1ccccc1[N+](=O)[O-])c1nc(C2CC2)cs1	aSyn UTR act -301
C(=N\Nc1nc2ccccc2s1)/c1ccc2c(c1)OCO2	aSyn UTR act -189.6
COc1ccc(NC(=O)c2oc3ccccc3c2NC(=O)c2ccc3c(c2)OCO3)cc1	aSyn UTR act -68
COc1cccc(-c2nnc(NC(=O)c3ccco3)s2)c1	aSyn UTR act -97
COC(=O)c1ccc(NC(=O)Cc2ccccc2)cc1	aSyn UTR act -122.8
CCc1nonc1NC(=O)c1oc2ccccc2c1C	aSyn UTR act -75
C/C(=N\NC(=O)Nc1ccccc1)c1ccccc1	aSyn UTR act -80
COc1ccc(C(=O)Cc2cc3ccccc3oc2=O)cc1	aSyn UTR act -125
COC(=O)C(=Cc1ccc(OCc2ccc([N+](=O)[O-])cc2)c(OC)c1)C(=O)OC	aSyn UTR act -259.5
Cc1cc(N(CCO)CCO)ccc1N=Nc1cc(F)ccc1F	aSyn UTR act -137
COc1cc(SC)ccc1C(=O)OCC(=O)N1CCCC1	aSyn UTR act -74
Cn1c(=NC(=O)c2ccccc2[N+](=O)[O-])sc2cccc(F)c21	aSyn UTR act -110
CC(=O)Nc1ccc(OCc2ccc3c(c2)OCO3)cc1	aSyn UTR act -151
Oc1ccc(-c2[nH]ncc2-c2ccc(Cl)cc2)c(O)c1	aSyn UTR act -62
CCN(CC)c1ccc(C(=O)Nn2cnc3ccccc3c2=O)cc1	aSyn UTR act -92
Cc1ccc2cc3cc(C(=O)N4CC(C)CC(C)C4)oc3nc2c1 (stereo unspecified)	aSyn UTR act -120.2
O=C(c1ccc(-c2ccccc2Cl)o1)N1CCN(S(=O)(=O)c2cccs2)CC1	aSyn UTR act -114
Cc1ccc(-c2cc(-c3cccc(F)c3)n[nH]2)c(O)c1	aSyn UTR act -154
CC(C)(C)C(=O)/C(=C/c1ccc(Cl)cc1)n1cncn1	aSyn UTR act -173
O=C(Nc1ccc(SC(F)F)cc1)C12CCC(CC1)C2	aSyn UTR act -80.1
O=C(COc1ccccc1[N+](=O)[O-])Nc1ccc(NC(=O)c2cc3ccccc3o2)cc1	aSyn UTR act -119
CCc1nn2cc(-c3ccccc3)nc2s1	none
O=C(Nc1ccc2c(c1)CCC2)c1cccs1	aSyn UTR act -145
COc1cc(OC)cc(C(=O)Oc2c(CN3CCOCC3)cc(Cl)c3cccnc23)c1	none
CCCCCn1cnc2sc(-c3ccccc3)cc2c1=O	aSyn UTR act -298.6
O=C(CN1CCOCC1)Nc1ccc(-c2nc3ccccc3[nH]2)cc1	aSyn UTR act -111
O=C(NC(=S)Nc1ncccn1)c1ccccc1Cl	aSyn UTR act -181
COC(=O)c1cnc(SCc2ccc(C)cc2)n1C	aSyn UTR act -81.4
COc1cc(OC)c(C(=O)/C=C/c2ccccc2)c(O)c1O	aSyn UTR act -92
O=C(c1cc2c(s1)-c1ccccc1OC2)N1CCc2ccccc2C1	aSyn UTR act -89
COc1ccc(S(=O)(=O)Oc2ccc3ccccc3c2)cc1	aSyn UTR act -93
C/C(=N/O)c1cccc(N2Cc3ccccc3C2)c1	aSyn UTR act -74
COc1ccc(-c2coc3cc(O)ccc3c2=O)cc1OC	aSyn UTR act -66
CCOC(=O)N1CCC(Nc2nc3ccccc3nc2NS(=O)(=O)c2ccc(Cl)cc2)CC1	aSyn UTR act -88
COC(=O)C(Cc1ccc(OC(=O)c2ccc(C(F)(F)F)cc2)cc1)N1Cc2ccccc2C1=O (stereo unspecified)	aSyn UTR act -137.2
O=C(Nc1ccc(N2CCCC2)cc1)c1ccc2ccccc2c1	aSyn UTR act -143.1
N/C(Cc1cccs1)=N\OC(=O)COc1ccc(Br)cc1Cl	aSyn UTR act -163
CCOC(=O)c1nn(-c2ccc3ccccc3c2)cc1O	aSyn UTR act -134
C/C(N)=C(/C#N)C(=O)CSc1nnc(-c2ccc3c(c2)OCO3)o1	none
Cc1ccc2nc(NC(=O)CN3C(=O)NC4(CCCCC4)C3=O)sc2c1	aSyn UTR act -82
O=C(Cc1ccccc1F)Nc1ccc2c(c1)CCC2	aSyn UTR act -169.3
Cc1nn(C)c(C)c1CNC(=O)Nc1ccc2c(c1)OCO2	aSyn UTR act -72.1
Cc1ccc2nc(SCC(=O)c3ccc(Cl)s3)[nH]c2c1	aSyn UTR act -66
CN1CCN(C2Cc3ccc(F)cc3Sc3cc(F)c(Cl)cc32)CC1 (stereo unspecified)	none
Fc1cccc(NC(=S)NNc2ccccc2)c1	aSyn UTR act -139.9
CCOC(=O)c1c(N/N=C/c2ccncc2)n[nH]c1C	aSyn UTR act -81.2
O=C(Nc1ccc2ccccc2n1)c1ccccc1	aSyn UTR act -74
Nn1c(CSc2ccccn2)nc2ccccc2c1=O	aSyn UTR act -123
